Data reported in PubChem BioAssay AID615 (Sanford-Burnham Center for Chemical Genomics, 2007).
Hit rate of the full screen: of about 21,000 compounds, fewer than 10 were called active.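 The calls were made as follows: active = inhibition above 50% at the 20 µM single-dose screen; inactive = the rest.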 The list is a sample of the results.

molecular target: Alkaline phosphatase, tissue-nonspecific isozyme (Homo sapiens) (UniProt P05186); assay: human TNAP enzyme inhibitors, primary screen, biochemical, colorimetric, p-nitrophenol readout (AID 615); settings: purified TNAP, pNPP hydrolysis, absorbance 405 nm; at 20 µM; stronger effect = higher value;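 also: 0% = DMSO only wells and 100% = 1 mM levamisole wells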
Sequence (P05186 whole entry, looked up): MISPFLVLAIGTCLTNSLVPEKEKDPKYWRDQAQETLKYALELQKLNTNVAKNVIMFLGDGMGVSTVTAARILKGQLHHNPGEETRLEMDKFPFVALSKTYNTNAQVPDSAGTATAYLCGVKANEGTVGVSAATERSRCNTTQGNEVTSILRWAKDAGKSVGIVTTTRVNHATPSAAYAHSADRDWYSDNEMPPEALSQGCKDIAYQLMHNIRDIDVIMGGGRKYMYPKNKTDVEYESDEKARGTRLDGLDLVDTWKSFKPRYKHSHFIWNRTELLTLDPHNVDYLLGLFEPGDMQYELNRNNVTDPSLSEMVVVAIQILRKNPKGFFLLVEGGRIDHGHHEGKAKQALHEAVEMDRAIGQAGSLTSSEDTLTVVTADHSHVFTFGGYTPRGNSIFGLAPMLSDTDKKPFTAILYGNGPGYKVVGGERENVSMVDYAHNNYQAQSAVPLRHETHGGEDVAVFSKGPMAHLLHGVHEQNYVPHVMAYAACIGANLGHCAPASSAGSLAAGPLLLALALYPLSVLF

inhibition, inactive:
CCOc1cccc(NC(=O)C2CCCN(S(=O)(=O)c3ccc(OC)cc3)C2)c1 (configuration not stated) -1.6%, O=c1[nH]c(=O)n(Cc2ccco2)c2c1C(C(F)(F)F)(C(F)(F)F)N=C(c1ccco1)N2 1.6%, CCN(CC)C(=O)CSc1nnc(-c2ccc(S(=O)(=O)NCc3ccccc3Cl)cc2)o1 3.4%, CCN(CC)CCN1C(=O)C(=O)/C(=C(/O)c2ccc(OC)c(OC)c2)C1c1ccccn1 (configuration not stated) -8.8%, CCCOC(=O)C1=C(C)NC2=C(C(=O)C(C(=O)OC)C(C)C2)C1c1ccc(N(C)C)cc1 (configuration not stated) 6.3%, COC(=O)c1cccc(NC(=O)CN2CCC(NC(=O)c3cc(OC)c(OC)c(OC)c3)CC2)c1 4.5%, Cn1nnnc1SCC(=O)N1CCN(Cc2ccccc2)CC1 3.1%, CCn1c(Cc2ccccc2)nnc1SCc1nc2ccccc2c(=O)[nH]1 2.9%, c1ccc(-n2ncc3c(N4CCCC4)ncnc32)cc1 4.2%, CC1(C)C2CCC1(C)C(OC(=O)CCn1ccnc1)C2 (configuration not stated) 3.3%, Cc1cc(NC(=O)CCC(=O)N(c2cccc(F)c2)C(C(=O)NC2CCCC2)c2ccncc2)no1 (configuration not stated) 2.9%, CCn1c(SCC(=O)c2ccc(Cl)s2)nnc1-c1cccs1 3.7%, COc1ccc2[nH]c3ccc(OC)cc3c2c1 6.8%, O=C(NCCN1CCOCC1)c1c(F)c(F)c(F)c(F)c1F -0.8%, CCOC(=O)c1ccc(N2C(=O)CC(Sc3nc(O)c(CC)c(=O)[nH]3)C2=O)cc1 (configuration not stated) -2.3%, CC(C)c1nc(N2CCOCC2)c(C#N)c2c1COC(C)(C)C2 -4.2%, Cc1ccc2c(c1)c1ncn(CCC3=CCCCC3)c(=O)c1n2C 1.2%, CC1(C)CC(=O)C2=C(C1)NCN(CCCN1CCOCC1)C2 3%, c1ccc2c(NCC3CCCO3)nc(-c3ccncc3)nc2c1 (configuration not stated) 3.1%, Cc1ccn2cc(C(=O)NC3CCN(Cc4ccccc4)CC3)nc2c1 -6.8%, CCC(C)(C)n1nnnc1C(c1cccs1)N1CCN(Cc2ccccc2)CC1 (configuration not stated) -10%, COc1ccc(NC(=O)CSc2nnc(-c3cccs3)n2Cc2ccco2)cc1OC 3.1%, N#CNC1=NCN(CCc2ccccc2)CN1 4.9%, C=CCN1C(=O)C(O)(CC(=O)c2ccc(Cl)cc2)c2ccccc21 (configuration not stated) 5.4%, CCc1ccc(-c2nnn(Cc3nc4ccccc4s3)n2)cc1 3%, O=C1[C@@H]2C(Cc3ccc(O)cc3)NC3(C(=O)Nc4ccc(F)cc43)[C@@H]2C(=O)N1c1ccc(F)cc1 (some centres not stated) 1.7%, COC(=O)c1ccccc1NC(=O)CN(Cc1ccccc1)S(C)(=O)=O 6%, CCCc1nc2ccccc2c(C(=O)OCc2nnc(-c3cc(OC)c(OC)c(OC)c3)o2)c1CC 1.2%, CCOC(=O)c1cc2occc2n1CC(=O)NC1CCC(C)CC1 (configuration not stated) 5.1%, CCOc1cccc(=O)c2c(C)n(CC3CCCO3)c(C)c12 (configuration not stated) -12.4%, O=C(NC1CC2CCCC(C1)N2C(=O)N1CCCCC1)C1CCCCC1 (configuration not stated) 4.8%, CCOC(=O)C1C(=O)NC(N2CCN(c3ccccc3)CC2)=NC1c1ccco1 (configuration not stated) 2.1%, CCN(Cc1cc2cc(C)ccc2[nH]c1=O)S(=O)(=O)c1ccccc1 6.4%, O=C(NCCCCO)C(F)(F)C(F)(F)C(F)(F)C(=O)NCCCCO 4.2%, Cc1cc(N2C(=O)C(=O)/C(=C(/O)c3ccccc3)C2c2cccc(Br)c2)no1 (configuration not stated) 0.9%, CN(c1nc2ccccc2n2c(-c3ccco3)nnc12)S(=O)(=O)c1ccccc1 4.7%, CC(=O)c1cccc(NC(=O)N2CCCC2C(=O)NCCC(C)C)c1 (configuration not stated) 7.2%, Cc1ccc(F)cc1NC(=O)c1cccc(N(C)C)c1 5%, CC1=C2C(=O)OC(c3ccoc3)C2(C)CCC1 (configuration not stated) 0%, CCOC(=O)CSc1nnc(-c2ccco2)n1C 3%, Cc1ccc(C(=O)OCC(=O)NCc2ccc3c(c2)OCO3)s1 3.6%, Cc1ccc(S(=O)(=O)N2CCC(C(=O)OCC(=O)N3CC(=O)Nc4ccccc43)CC2)cc1 5.7%, CCCCCNC(=O)Cc1ccc(OC)cc1 2.1%, Cc1nc(NCc2ccccc2)c(C(N)=O)c2c1COC(C)(C)C2 3%, CC(=O)N(Cc1cccs1)C1CCOC(C)(C)C1 (configuration not stated) 2.9%, CSc1nc(O)c(Cc2ccccc2)c(=O)[nH]1 0.9%, CC(C)C(NC(=O)c1cccc(S(=O)(=O)N2CCOCC2)c1)C(=O)NCCc1ccccn1 (configuration not stated) 4.3%, CSCCC1NC2(C(=O)Nc3ccc(Cl)cc32)[C@@H]2C(=O)N(C3CCCC3)C(=O)[C@H]12 (some centres not stated) 7.3%, Cc1cnc(NC(=O)CSc2nnc(-c3ccc(Cl)cc3Cl)n2N)s1 -1.5%, COc1ccc(-c2c3c(=O)n(C)c(=O)n(C)c3cn2NC(C)=O)cc1 3.2%, CCSC1=C(C#N)C(=O)n2c1cc1c2CCCC1 1.7%, Cc1cc(C(=O)N2CCN(c3ccccn3)CC2)c(C)o1 6%, COc1cccc(-c2nnc(N(C)C(=O)c3ccno3)s2)c1 2.3%, CC(=O)N1CSCC1C(=O)O (configuration not stated) 8.6%, COc1ccc(O)c(C=Nc2cc(C)on2)c1 5.7%, O=C1CSC(=O)N1CCOCCN1C(=O)CSC1=O 4.8%, COc1ccc(C2CC(c3ccc(C)cc3)Nc3nc(N)nn32)cc1 (configuration not stated) 3.3%, CC1(C)CC(=O)C(C2=NC(C)(C)Cc3ccccc32)=C(O)C1 -1%, CCn1c(SCC(=O)NCc2ccco2)nnc1-c1ccc(N)cc1 0.2%, CCOc1cc(C)c(Cl)cc1S(=O)(=O)n1nnc2ccccc21 3.6%, CC1CCCN(C(=O)Cn2c(=O)oc3ccccc32)C1 (configuration not stated) 3.7%, O=C(Nc1c(Cl)cccc1Cl)C1CCC1 3.6%
